PubChem BioAssay AID624291 (National Center for Advancing Translational Sciences (NCATS), 2012)
Hit rate of the full screen: of about 350,000 compounds, about 220 (0.063%) were called active. Inconclusive results (about 4%) are left out. Calls come from the whole dose curve; as a rule, active = well fitted activation curve with a large enough effect; inconclusive = small, poorly fitted or top-dose-only effect; inactive = no such curve, though single readings can be large or run the other way. Shown is part of a subset that was picked to be rich in actives.

assay: qHTS for Activators of Integrin-Mediated Alleviation for Muscular Dystrophy; conditions: alpha7betagal myoblasts, beta-gal FDG fluorescence, 48 h; series mostly up to 38.3 µM; activation: at the top concentration;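 note: 100% = response of the positive control SU9516; nearly all actives have a fitted effect of over 60% in size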
How it was run: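 alpha7betagal+/- myoblasts (passage 13, 250/well) treated 48 h at 37C with compounds at 1:260 dilution of DMSO stock. Lysed, then beta-galactosidase activity read as FDG fluorescence (ex 480/em 540) after 30 min, with pre-read for autofluorescence.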

activation, inactive:
CNC(=O)c1ccc(CN(C)C(=O)c2cc(C3CC3)nc3c2cnn3C(C)C)cc1 13.8%
O[C@@H]1C[C@H](c2ccccc2)N(Cc2cccs2)C[C@H]1n1cc(C2CC2)nn1 8.05%
O=C(NCCN1CCOCC1)C1CCN(S(=O)(=O)c2ccccc2)CC1 11.1%
COc1ccccc1-c1n[nH]nc1C1=CC(=O)CC(C)(C)C1 -9.71%
COCCNC(=O)CSc1nc(N)c(NC(=O)c2ccco2)c(=O)[nH]1 12.7%
CSC1=NN(c2ccccc2)CN(c2ccccc2)N1C 21.1%
O=C(O)C1=C(C(=O)O)C2CCC1C2 12.3%
C[C@H](CO)N1C[C@H](C)[C@@H](CN(C)S(=O)(=O)c2ccc(Oc3ccccc3)cc2)OCc2cn(nn2)CCCC1=O -14.8%
Cc1ccc(NC(=O)Cn2sc3ccccc3c2=O)cc1 -59%
CCc1nnc(NC(=O)c2ccco2)s1 -11.4%
CCCCCCN1C[C@@H](O)[C@H](n2cc(COC(=O)c3ccccc3)nn2)C[C@@H]1c1ccc(Cl)cc1 12.9%
COc1ccc(OC)c(NC(=O)C2CCCN2S(=O)(=O)c2ccc3c(c2)CC(C)N3C(C)=O)c1 (stereo not given) 5.18%
COCOCCn1cc(CN2CCS(=O)(=O)N(Cc3ccc(-c4ccccc4)cc3)C(CC(C)C)C2=O)nn1 (stereo not given) -33.9%
O=C(OCc1ccccc1)N1CCC2CC1c1ccc(-c3ccc4c(c3)OCO4)cc12 (stereo not given) -15.9%
C#Cc1cc(N2CCN(C(=O)c3ccoc3)CC2)n2nc(-c3cccc(Cl)c3)cc2n1 -66.7%
CCN(CC)C(=O)C1=C(C)N(Cc2ccc(C(C)(C)C)cc2)C(=O)C(CC(=O)NCc2cccc3ccccc23)C1 (stereo not given) 4.29%
CCCCN(C(C)=O)c1ccc2c(c1)C1CC2CCN1Cc1ccccc1 (stereo not given) -16.5%
C[C@@H]1CN([C@@H](C)CO)C(=O)CCCn2cc(nn2)CO[C@H]1CN(C)S(=O)(=O)c1ccc(-n2cccn2)cc1 -6.63%
COc1ncnc2c1ncn2CCCNCCN1CCOCC1 -5.29%
COc1ccc(S(=O)(=O)N2CCN(CC(=O)N3CCNC3=O)CC2)cc1OC 18.1%
CC(C)c1cc(C(=O)NC2CCCCCC2)c2ccccc2n1 -16.5%
CCc1nnc(NC(=O)[C@@H](NC(=O)c2cccc(C)c2)C(C)C)s1 -7.54%
Cc1ccccc1C#CC1=CC(=O)CC(C)(C)C1 -16.2%
O[C@H]1C[C@H](c2ccc(Cl)cc2)N(Cc2cccs2)C[C@@H]1n1cc(C2CC2)nn1 -51.5%
CSc1ncnc2c1ncn2CCCNCc1ccco1 -0.506%
O=C1[C@H]2[C@@H](c3ccc(C(F)(F)F)cc3)N[C@]3(CCCN(Cc4ccc(Cl)cc4)C3=O)[C@H]2C(=O)N1Cc1ccccc1 -56.5%
Cc1ccc(-c2ccc(CN3C(C(C)C)C(=O)N(Cc4cn(CCC5OCCO5)nn4)CCS3(=O)=O)cc2)cc1 (stereo not given) -36.9%
Cc1cc(Cl)ccc1C(=O)C1CCCN(C(=O)c2ccc3c(c2)OCO3)C1 (stereo not given) 16.5%
CCOC(=O)C(=Cc1ccccc1)C(=O)c1ccccc1 -44%
C[C@H](CO)N1C[C@H](C)[C@@H](CN(C)C(=O)c2cnccn2)Oc2ncc(Br)cc2C1=O -23.7%
NC(=S)NN=Cc1ccc(OC(=O)COc2cc(Cl)c(Cl)cc2Cl)cn1 -51.9%
C[C@H]1CN([C@@H](C)CO)C(=O)c2cc(C3=CCCCC3)cnc2O[C@@H]1CN(C)C(=O)Cc1ccccc1 9.58%
Nc1cc(=O)c2[nH]cnc2[nH]1 9.52%
C[C@H](CO)N1C[C@H](C)[C@@H](CN(C)Cc2ccc3c(c2)OCO3)OCc2cnnn2CCCC1=O -0.6%
Cc1cccc(C(=O)N[C@H](C(=O)NCc2cccs2)C(C)C)c1 2.9%
COc1cc(C(=O)OCCCN2CCOCC2)cc(OC)c1OC -16.1%
CC1(c2cccc(Br)c2)NC(=O)N(CC(=O)NCCC2=CCCCC2)C1=O (stereo not given) 4.18%
C[C@@H]1CN([C@@H](C)CO)C(=O)CCCn2nncc2CO[C@H]1CN(C)C(=O)Nc1ccc(C(F)(F)F)cc1 -2.12%
CC(=O)Nc1ccc2nc(NC(=O)CS(=O)(=O)c3ccc(F)cc3)sc2c1 -3.68%
COc1ccc(OC)c(C(=O)NC2CCCc3c2cnn3-c2cc(C)cc(C)c2)c1 (stereo not given) 0.675%
CC(=NNC(N)=O)C1CC2CCC1CC2 (stereo not given) 20.4%
C[C@H]1CN([C@@H](C)CO)S(=O)(=O)c2ccc(-c3cccc(F)c3)cc2O[C@@H]1CN(C)C -10.1%
Cc1ccc(CN(C)C[C@@H]2OCc3cnnn3CCCC(=O)N([C@@H](C)CO)C[C@H]2C)cc1 10.6%
CN(C)C(CNC(=O)c1cccc(S(=O)(=O)N2CCc3ccccc3C2)c1)c1ccccc1 (stereo not given) -22.3%
CCN(CC)CCN(C(=O)c1ccc2c(c1)CCCC2)c1nc2c(OC)cccc2s1 -13.2%
